Experimental data as given in PubChem BioAssay AID1159580 (chemical genetic matrix, 2015).
Hit rate of the full screen: of about 5,500 compounds, about 2,000 (36%) were called active. About 18% were inconclusive and are not listed. Cut-off read from the data, not from the text of the source: active = normalized growth mostly below about 0.91 (no sharp cut-off); inconclusive = no clear call, values can overlap the other calls; inactive = mostly above about 0.92. The list shows a part of the results.

Experiment: chemical genetic growth profiling, strain panel (AID 1159580);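 note: tested at 20 µM; growth read once vehicle control cultures reached saturation at 30 °C; 1 = growth at the plate median or of vehicle wells; lower values mean less growth of the strain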
Conditions: growth OD

Measured: normalized growth

CC12CCC3C(CC3(C)C)C(C)(CCC1=O)O2 (configuration not stated)
inactive: S. cerevisiae deletion strains, locus YJR043C, strain POL32, stronger effect = lower value 1.01 | S. cerevisiae deletion strains, locus YJR066W, strain TOR1, stronger effect = lower value 0.988 | S. cerevisiae deletion strains, locus YKL009W, strain mrt4, stronger effect = lower value 1.03 | S. cerevisiae deletion strains, locus YKL068W, stronger effect = lower value 1.01 | S. cerevisiae deletion strains, locus YKL085W, strain MDH1 (second series), stronger effect = lower value 1.01 | S. cerevisiae deletion strains, locus YKL085W, strain MDH1, stronger effect = lower value 1.01 | S. cerevisiae deletion strains, locus YKL160W, strain elf1, stronger effect = lower value 1.03 | S. cerevisiae deletion strains, locus YKL190W, strain CNB1, stronger effect = lower value 1.01 | S. cerevisiae deletion strains, locus YKR001C, strain vps1, stronger effect = lower value 1.03 | S. cerevisiae deletion strains, locus YKR026C, strain gcn3, stronger effect = lower value 0.994 | S. cerevisiae deletion strains, locus YKR091W, strain srl3, stronger effect = lower value 0.992 | S. cerevisiae deletion strains, locus YLL001W, strain dnm1, stronger effect = lower value 1.01 | S. cerevisiae deletion strains, locus YLL026W, stronger effect = lower value 0.997 | S. cerevisiae deletion strains, locus YLL041C, strain sdh2, stronger effect = lower value 0.992 | S. cerevisiae deletion strains, locus YLR027C, strain aat2, stronger effect = lower value 1.01 | S. cerevisiae deletion strains, locus YLR039C, strain RIC1, stronger effect = lower value 1.08 | S. cerevisiae deletion strains, locus YLR058C, strain SHM2, stronger effect = lower value 1.02 | S. cerevisiae deletion strains, locus YLR102C, strain apc9, stronger effect = lower value 1.01 | S. cerevisiae deletion strains, locus YLR113W, strain HOG1, stronger effect = lower value 1.04 | S. cerevisiae deletion strains, locus YLR221C, strain rsa3, stronger effect = lower value 1 | S. cerevisiae deletion strains, locus YLR258W, strain gsy2, stronger effect = lower value 0.99 | S. cerevisiae deletion strains, locus YLR262C, strain YPT6 (second series), stronger effect = lower value 0.992 | S. cerevisiae deletion strains, locus YLR268W, strain sec22, stronger effect = lower value 1.03 | S. cerevisiae deletion strains, locus YLR320W, strain mms22, stronger effect = lower value 0.992 | S. cerevisiae deletion strains, locus YLR330W, strain CHS5, stronger effect = lower value 1.02 | S. cerevisiae deletion strains, locus YLR342W, strain FKS1, stronger effect = lower value 0.992 | S. cerevisiae deletion strains, locus YLR357W, strain rsc2, stronger effect = lower value 1.01 | S. cerevisiae deletion strains, locus YLR370C, strain arc18, stronger effect = lower value 1.03 | S. cerevisiae deletion strains, locus YLR371W, strain rom2, stronger effect = lower value 0.982 | S. cerevisiae deletion strains, locus YLR384C, strain iki3, stronger effect = lower value 1 | S. cerevisiae deletion strains, locus YLR418C, strain cdc73, stronger effect = lower value 1.07 | S. cerevisiae deletion strains, locus YML016C, strain PPZ1, stronger effect = lower value 1.01 | S. cerevisiae deletion strains, locus YML032C, strain rad52, stronger effect = lower value 1.02 | S. cerevisiae deletion strains, locus YML120C, strain ndi1, stronger effect = lower value 1 | S. cerevisiae deletion strains, locus YML124C, strain tub3, stronger effect = lower value 1.02 | S. cerevisiae deletion strains, locus YMR058W, strain fet3, stronger effect = lower value 1.02 | S. cerevisiae deletion strains, locus YMR078C, strain ctf18, stronger effect = lower value 1.01 | S. cerevisiae deletion strains, locus YMR125W, strain sto1, stronger effect = lower value 1.02 | S. cerevisiae deletion strains, locus YMR129W, stronger effect = lower value 0.987 | S. cerevisiae deletion strains, locus YMR205C, strain PFK2, stronger effect = lower value 1.01 | S. cerevisiae deletion strains, locus YMR223W, strain ubp8, stronger effect = lower value 1.03 | S. cerevisiae deletion strains, locus YMR231W, strain pep5, stronger effect = lower value 1.01 | S. cerevisiae deletion strains, locus YMR307W, strain GAS1, stronger effect = lower value 1.02 | S. cerevisiae deletion strains, locus YNL067W, strain RPL9B, stronger effect = lower value 1.03 | S. cerevisiae deletion strains, locus YNL071W, strain lat1, stronger effect = lower value 0.999 | S. cerevisiae deletion strains, locus YNL183C, strain NPR1, stronger effect = lower value 0.999 | S. cerevisiae deletion strains, locus YNL209W, strain ssb2, stronger effect = lower value 0.996 | S. cerevisiae deletion strains, locus YNL233W, strain BNI4, stronger effect = lower value 1.04 | S. cerevisiae deletion strains, locus YNL248C, strain rpa49, stronger effect = lower value 1.04 | S. cerevisiae deletion strains, locus YNL250W, strain rad50, stronger effect = lower value 1.05 | S. cerevisiae deletion strains, locus YNL271C, strain bni1, stronger effect = lower value 1.02 | S. cerevisiae deletion strains, locus YNL298W, strain CLA4, stronger effect = lower value 1.02 | S. cerevisiae deletion strains, locus YNL307C, strain MCK1, stronger effect = lower value 1.03 | S. cerevisiae deletion strains, locus YNL322C, strain KRE1 (second series), stronger effect = lower value 0.985 | S. cerevisiae deletion strains, locus YNL322C, strain KRE1, stronger effect = lower value 1.01 | S. cerevisiae deletion strains, locus YNR049C, strain mso1, stronger effect = lower value 0.999 | S. cerevisiae deletion strains, locus YNR052C, strain pop2, stronger effect = lower value 1.04 | S. cerevisiae deletion strains, locus YOL006C, strain TOP1, stronger effect = lower value 1.08 | S. cerevisiae deletion strains, locus YOL012C, strain htz1 0.815 | S. cerevisiae deletion strains, locus YOL147C, strain pex11, stronger effect = lower value 0.996 | S. cerevisiae deletion strains, locus YOR001W, strain rrp6, stronger effect = lower value 0.95 | S. cerevisiae deletion strains, locus YOR061W, strain CKA2, stronger effect = lower value 1.01 | S. cerevisiae deletion strains, locus YOR069W, strain VPS5, stronger effect = lower value 1.02 | S. cerevisiae deletion strains, locus YOR070C, strain gyp1, stronger effect = lower value 1.03 | S. cerevisiae deletion strains, locus YOR080W, strain dia2, stronger effect = lower value 0.989 | S. cerevisiae deletion strains, locus YOR083W, strain WHI5, stronger effect = lower value 1.03 | S. cerevisiae deletion strains, locus YOR106W, strain vam3, stronger effect = lower value 0.998 | S. cerevisiae deletion strains, locus YOR136W, strain idh2, stronger effect = lower value 1.01 | S. cerevisiae deletion strains, locus YOR144C, strain elg1, stronger effect = lower value 1.02 | S. cerevisiae deletion strains, locus YOR184W, strain ser1, stronger effect = lower value 0.997 | S. cerevisiae deletion strains, locus YOR231W, strain MKK1, stronger effect = lower value 1.05 | S. cerevisiae deletion strains, locus YOR265W, strain rbl2, stronger effect = lower value 1.02 | S. cerevisiae deletion strains, locus YOR270C, strain vph1, stronger effect = lower value 1.1 | S. cerevisiae deletion strains, locus YOR290C, strain snf2, stronger effect = lower value 0.975 | S. cerevisiae deletion strains, locus YOR316C, strain cot1, stronger effect = lower value 1.02 | S. cerevisiae deletion strains, locus YPL051W, strain arl3, stronger effect = lower value 1 | S. cerevisiae deletion strains, locus YPL055C, strain LGE1, stronger effect = lower value 1.04 | S. cerevisiae deletion strains, locus YPL078C, strain atp4, stronger effect = lower value 1.02 | S. cerevisiae deletion strains, locus YPL106C, strain sse1, stronger effect = lower value 1.01 | S. cerevisiae deletion strains, locus YPL240C, strain hsp82, stronger effect = lower value 0.994 | S. cerevisiae deletion strains, locus YPL256C, strain CLN2, stronger effect = lower value 1.06 | S. cerevisiae deletion strains, locus YPR119W, strain clb2, stronger effect = lower value 1.02 | S. cerevisiae deletion strains, locus YPR141C, strain kar3, stronger effect = lower value 1.01 | S. cerevisiae deletion strains, locus YPR163C, strain tif3, stronger effect = lower value 1.03 | S. cerevisiae deletion strains, locus YPR167C, strain met16, stronger effect = lower value 1.02 | S. cerevisiae deletion strains, strain wtn01, stronger effect = lower value 1.01 | S. cerevisiae strains, strain wild type, stronger effect = lower value 1.03
